From the supplement of paper PMC10849652
Targets with a hit are over-represented here; the source holds about 7,900 in all. About 0.6% of all pairs of compound and target were hits.

Legend:
Test in all cases: log2 fold change, soluble protein after heating vs DMSO (PISA); higher = thermal stabilisation; K562 cells, 10 uM, 30 min; active = over 0.2 and 3.5 SD of the protein, either way, in both replicates (recomputed)
[1] = compound: CN1CCN(CCOc2cc(OC3CCOCC3)c3c(Nc4c(Cl)ccc5c4OCO5)ncnc3c2)CC1 [saracatinib]
Outline: (§1)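 Thermal stability values are relative to control samples and come from duplicates. They are expressed as log2 fold changes. For measurement, K562 cells (2×10^6 cells/mL) received 10 μM compound for 30 min, and aliquots were heated for 3 min over 48°C-58°C, pooled, and extracted at 4°C in PBS with 0.5% NP-40. Soluble protein, the supernatant after 21,000xg for 90 min, was quantified by TMTpro 16plex LC-MS/MS with equalised channel sums.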

[2] = compound: CN1CCN(c2nc(C3=C(c4c[nH]c5ccccc45)C(=O)NC3=O)c3ccccc3n2)CC1 [sotrastaurin]
Outline: as §1

[3] = compound: CN1CC[C@H](c2c(O)cc(O)c3c(=O)cc(-c4ccccc4Cl)oc23)[C@H](O)C1 [alvocidib]
Outline: as §1

[4] = compound: CN1CCc2c(c3ccccc3n2Cc2ccc(C(=O)NO)cc2)C1 [Tubastatin A]
Outline: as §1

[5] = compound: CNC(=O)C1=CC=CC=C1NC2=NC(=NC=C2Cl)NC3=C(C=C(C=C3)N4CCOCC4)OC
Outline: as §1

[6] = compound: CNC(=O)c1ccc(Nc2ncc(C(F)(F)F)c(NCc3nccnc3N(C)S(C)(=O)=O)n2)cc1 [defactinib]
Outline: as §1

[7] = compound: CNCc1ccc(-c2[nH]c3cc(F)cc4c3c2CCNC4=O)cc1 [rucaparib]
Outline: as §1

[8] = compound: CNc1nc(-c2ccc3c(N)n[nH]c3c2)cc(N2C[C@@H](C(=O)NC3CCCCC3)CC[C@H]2C)n1
Outline: as §1

[9] = compound: COC(=O)N[C@@H](C)CNc1nccc(-c2cn(C(C)C)nc2-c2cc(Cl)cc(NS(C)(=O)=O)c2F)n1 [encorafenib]
Outline: as §1

[10] = compound: COC(=O)[C@H](CCSC)NC(=O)C1=C(C=C(C=C1)NC[C@H](CS)N)C2=CC=CC=C2
Outline: as §1

Measured: log2 fold change

GIGYF2 (UniProt Q6Y7W6)
inactive: [1] -0.097 | [2] -0.111 | [3] -0.118 | [4] 0.023 | [5] 0.005 | [6] -0.04 | [7] 0.065 | [8] 0.016 | [9] -0.018 | [10] -0.022

HDDC2 (UniProt Q7Z4H3)
inactive: [1] 0.045 | [2] 0.042 | [3] -0.049 | [4] 0.015 | [5] 0.007 | [6] -0.014 | [7] -0.014 | [8] 0.063 | [9] 0.014 | [10] -0.013

HBZ (UniProt P02008)
UniProt P02008, sequence (P02008 whole entry, looked up): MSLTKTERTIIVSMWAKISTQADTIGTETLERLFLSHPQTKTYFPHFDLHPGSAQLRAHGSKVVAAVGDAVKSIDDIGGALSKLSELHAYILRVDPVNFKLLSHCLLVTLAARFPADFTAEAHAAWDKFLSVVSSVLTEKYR
inactive: [1] 0.022 | [2] 0.03 | [3] 0.036 | [4] 0 | [5] -0.041 | [6] 0.011 | [7] -0.026 | [8] -0.006 | [9] -0.004 | [10] -0.025

GTF2H3 (UniProt Q13889)
UniProt Q13889, sequence (Q13889 whole entry, looked up): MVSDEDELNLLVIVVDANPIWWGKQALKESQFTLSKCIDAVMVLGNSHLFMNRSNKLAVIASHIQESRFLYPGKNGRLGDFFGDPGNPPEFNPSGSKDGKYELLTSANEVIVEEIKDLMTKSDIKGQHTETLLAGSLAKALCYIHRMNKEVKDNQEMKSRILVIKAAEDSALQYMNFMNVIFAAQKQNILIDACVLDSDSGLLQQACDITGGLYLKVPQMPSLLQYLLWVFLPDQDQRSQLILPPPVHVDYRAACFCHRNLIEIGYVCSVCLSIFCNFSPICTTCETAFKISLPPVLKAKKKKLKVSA
inactive: [1] -0.099 | [2] -0.079 | [3] -0.071 | [4] 0.124 | [5] 0.008 | [6] 0.009 | [7] 0.09 | [8] -0.001 | [9] -0.073 | [10] 0.043

FUCA1 (UniProt P04066)
inactive: [1] 0.038 | [2] -0.048 | [3] 0.059 | [4] -0.035 | [5] -0.015 | [6] -0.032 | [7] -0.186 | [8] 0.023 | [9] 0 | [10] 0.014

FLNA (UniProt P21333)
UniProt P21333, sequence (P21333 whole entry, looked up): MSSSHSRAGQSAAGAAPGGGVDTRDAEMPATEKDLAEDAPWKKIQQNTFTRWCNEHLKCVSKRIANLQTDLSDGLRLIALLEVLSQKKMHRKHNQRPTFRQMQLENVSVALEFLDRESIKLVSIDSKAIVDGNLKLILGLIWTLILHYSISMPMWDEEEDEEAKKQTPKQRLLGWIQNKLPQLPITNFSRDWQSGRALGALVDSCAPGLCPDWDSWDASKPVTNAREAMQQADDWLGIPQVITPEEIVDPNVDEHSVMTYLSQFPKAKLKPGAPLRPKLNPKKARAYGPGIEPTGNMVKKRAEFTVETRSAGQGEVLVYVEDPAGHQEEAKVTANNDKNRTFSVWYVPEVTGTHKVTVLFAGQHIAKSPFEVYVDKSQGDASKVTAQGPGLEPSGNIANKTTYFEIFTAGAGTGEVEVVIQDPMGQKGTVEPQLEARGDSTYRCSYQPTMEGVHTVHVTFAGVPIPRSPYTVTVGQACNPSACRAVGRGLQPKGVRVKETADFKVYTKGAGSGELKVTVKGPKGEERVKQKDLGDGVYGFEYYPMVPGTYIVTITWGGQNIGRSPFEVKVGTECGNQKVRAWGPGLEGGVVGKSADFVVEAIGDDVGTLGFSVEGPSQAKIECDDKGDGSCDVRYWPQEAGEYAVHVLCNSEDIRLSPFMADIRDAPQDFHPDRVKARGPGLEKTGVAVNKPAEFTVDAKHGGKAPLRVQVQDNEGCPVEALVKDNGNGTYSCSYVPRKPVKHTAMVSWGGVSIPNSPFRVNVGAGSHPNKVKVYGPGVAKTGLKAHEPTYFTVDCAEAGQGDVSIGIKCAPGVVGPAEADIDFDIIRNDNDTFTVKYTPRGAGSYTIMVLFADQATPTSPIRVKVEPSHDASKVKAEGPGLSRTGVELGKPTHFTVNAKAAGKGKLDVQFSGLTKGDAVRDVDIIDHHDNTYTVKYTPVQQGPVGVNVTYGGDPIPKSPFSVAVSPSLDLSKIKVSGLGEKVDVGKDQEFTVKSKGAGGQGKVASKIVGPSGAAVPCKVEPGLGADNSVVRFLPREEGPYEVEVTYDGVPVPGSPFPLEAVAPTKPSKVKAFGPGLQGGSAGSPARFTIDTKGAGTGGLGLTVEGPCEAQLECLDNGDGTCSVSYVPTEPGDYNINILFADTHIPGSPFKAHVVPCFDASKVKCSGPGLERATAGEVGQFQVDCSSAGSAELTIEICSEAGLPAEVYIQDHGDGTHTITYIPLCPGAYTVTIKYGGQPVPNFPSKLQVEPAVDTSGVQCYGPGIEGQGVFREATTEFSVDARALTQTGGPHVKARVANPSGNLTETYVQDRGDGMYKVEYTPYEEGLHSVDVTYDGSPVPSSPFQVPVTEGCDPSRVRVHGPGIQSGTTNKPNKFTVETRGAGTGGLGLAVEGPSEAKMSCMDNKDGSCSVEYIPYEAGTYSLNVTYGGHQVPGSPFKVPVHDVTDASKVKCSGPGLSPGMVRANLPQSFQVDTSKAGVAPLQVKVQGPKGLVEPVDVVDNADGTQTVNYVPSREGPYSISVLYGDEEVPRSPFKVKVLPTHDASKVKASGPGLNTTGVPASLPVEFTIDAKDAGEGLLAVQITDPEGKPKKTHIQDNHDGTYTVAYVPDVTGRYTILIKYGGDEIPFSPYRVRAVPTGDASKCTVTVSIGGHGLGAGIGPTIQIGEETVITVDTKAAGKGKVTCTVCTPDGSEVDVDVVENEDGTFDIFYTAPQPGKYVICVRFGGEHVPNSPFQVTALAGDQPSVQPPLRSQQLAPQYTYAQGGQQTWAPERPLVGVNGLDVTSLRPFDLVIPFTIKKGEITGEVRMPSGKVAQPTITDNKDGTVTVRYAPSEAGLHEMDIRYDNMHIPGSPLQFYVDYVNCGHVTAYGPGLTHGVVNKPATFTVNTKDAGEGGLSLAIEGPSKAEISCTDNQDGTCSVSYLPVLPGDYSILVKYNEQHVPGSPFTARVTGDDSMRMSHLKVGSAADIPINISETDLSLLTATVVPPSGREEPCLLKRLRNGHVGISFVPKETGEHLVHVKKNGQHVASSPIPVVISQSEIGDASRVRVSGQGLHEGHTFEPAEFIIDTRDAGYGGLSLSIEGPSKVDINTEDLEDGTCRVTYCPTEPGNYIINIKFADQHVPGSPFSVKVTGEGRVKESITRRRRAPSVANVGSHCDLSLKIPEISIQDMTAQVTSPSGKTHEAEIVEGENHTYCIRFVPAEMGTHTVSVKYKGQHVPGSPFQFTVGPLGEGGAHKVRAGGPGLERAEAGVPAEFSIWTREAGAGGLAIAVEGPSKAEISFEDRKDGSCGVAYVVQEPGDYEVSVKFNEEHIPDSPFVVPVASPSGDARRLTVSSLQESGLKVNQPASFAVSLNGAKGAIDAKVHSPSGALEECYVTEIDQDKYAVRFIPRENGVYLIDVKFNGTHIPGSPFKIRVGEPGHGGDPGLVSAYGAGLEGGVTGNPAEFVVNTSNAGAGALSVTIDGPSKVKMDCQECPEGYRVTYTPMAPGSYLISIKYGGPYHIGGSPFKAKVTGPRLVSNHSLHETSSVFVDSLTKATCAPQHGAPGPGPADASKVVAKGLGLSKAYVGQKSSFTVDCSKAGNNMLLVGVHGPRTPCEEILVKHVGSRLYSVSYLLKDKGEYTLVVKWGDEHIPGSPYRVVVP
inactive: [1] -0.076 | [2] -0.161 | [3] -0.017 | [4] 0.052 | [5] 0.106 | [6] -0.042 | [7] 0.1 | [8] 0.017 | [9] 0.089 | [10] -0.053

GLUL (UniProt P15104)
inactive: [1] 0.012 | [2] -0.058 | [3] 0.026 | [4] 0.048 | [5] 0.142 | [6] 0.036 | [7] -0.039 | [8] -0.153 | [9] -0.02 | [10] 0.038

HMGN2 (UniProt P05204)
inactive: [1] -0.138 | [2] 0.156 | [3] 0.069 | [4] -0.05 | [5] 0.026 | [6] 0.046 | [7] 0.13 | [8] 0.075 | [9] -0.091 | [10] 0.013

GABARAPL1 isoform 2 (UniProt Q9H0R8)
inactive: [1] -0.057 | [2] 0 | [3] -0.019 | [4] 0.08 | [5] 0.023 | [6] -0.011 | [7] -0.079 | [8] -0.006 | [9] -0.004 | [10] -0.058

HOMER1 (UniProt Q86YM7)
inactive: [1] 0.032 | [2] 0.045 | [3] -0.047 | [4] -0.084 | [5] 0.021 | [6] 0.015 | [7] 0.021 | [8] 0.007 | [9] 0.04 | [10] -0.047

FMC1 (UniProt Q96HJ9)
UniProt Q96HJ9, sequence (Q96HJ9 whole entry, looked up): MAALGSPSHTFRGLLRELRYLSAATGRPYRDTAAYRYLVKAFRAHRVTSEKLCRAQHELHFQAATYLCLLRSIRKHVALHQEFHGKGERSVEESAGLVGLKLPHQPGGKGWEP
inactive: [1] 0.139 | [2] 0.09 | [3] 0.026 | [4] 0.034 | [5] 0.113 | [6] -0.056 | [7] -0.023 | [8] -0.071 | [9] -0.105 | [10] 0.051

GTF2A2 (UniProt P52657)
UniProt P52657, sequence (P52657 whole entry, looked up): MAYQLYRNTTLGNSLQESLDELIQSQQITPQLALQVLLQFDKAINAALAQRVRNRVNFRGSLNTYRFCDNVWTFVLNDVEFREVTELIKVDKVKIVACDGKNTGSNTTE
inactive: [1] 0.034 | [2] 0.018 | [3] -0.003 | [4] 0.026 | [5] -0.031 | [6] -0.025 | [7] -0.061 | [8] -0.025 | [9] -0.022 | [10] 0.018

GTF2B (UniProt Q00403)
UniProt Q00403, sequence (Q00403 whole entry, looked up): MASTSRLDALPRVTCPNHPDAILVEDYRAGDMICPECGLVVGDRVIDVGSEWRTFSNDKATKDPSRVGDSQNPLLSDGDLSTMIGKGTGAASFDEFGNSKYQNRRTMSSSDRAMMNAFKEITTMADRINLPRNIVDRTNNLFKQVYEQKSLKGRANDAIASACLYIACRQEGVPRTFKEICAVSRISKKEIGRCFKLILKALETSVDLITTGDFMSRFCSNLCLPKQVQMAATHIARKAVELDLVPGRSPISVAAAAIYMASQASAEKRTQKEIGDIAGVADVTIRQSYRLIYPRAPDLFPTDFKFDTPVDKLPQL
inactive: [1] -0.155 | [2] -0.103 | [3] -0.22 | [4] 0.135 | [5] -0.013 | [6] -0.144 | [7] -0.017 | [8] 0.026 | [9] 0.023 | [10] -0.01

GGT7 (UniProt Q9UJ14)
inactive: [1] 0.066 | [2] 0.051 | [3] -0.049 | [4] 0.053 | [5] -0.042 | [6] -0.027 | [7] -0.038 | [8] -0.091 | [9] 0 | [10] -0.011

FKBP4 (UniProt Q02790)
inactive: [1] -0.048 | [2] -0.022 | [3] -0.092 | [4] -0.009 | [5] 0.032 | [6] -0.055 | [7] 0.016 | [8] 0.05 | [9] 0.026 | [10] -0.036

GSTM4 (UniProt Q03013)
UniProt Q03013, sequence (Q03013 whole entry, looked up): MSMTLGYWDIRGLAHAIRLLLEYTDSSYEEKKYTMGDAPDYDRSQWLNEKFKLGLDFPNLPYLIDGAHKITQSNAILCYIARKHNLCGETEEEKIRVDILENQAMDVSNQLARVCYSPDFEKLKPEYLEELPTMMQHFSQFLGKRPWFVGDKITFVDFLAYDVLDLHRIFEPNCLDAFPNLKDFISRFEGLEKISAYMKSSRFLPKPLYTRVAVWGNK
active: [7] -0.385
inactive: [1] -0.106 | [2] -0.066 | [3] -0.065 | [4] -0.044 | [5] 0.003 | [6] -0.086 | [8] 0.06 | [9] -0.238 | [10] 0.093

HSPA8 (UniProt P11142)
inactive: [1] 0.067 | [2] 0.007 | [3] 0.01 | [4] -0.019 | [5] 0.139 | [6] 0.006 | [7] -0.029 | [8] -0.002 | [9] -0.009 | [10] 0.042

GALNT2 (UniProt Q10471)
inactive: [1] -0.025 | [2] 0.005 | [3] -0.012 | [4] 0.013 | [5] 0.004 | [6] 0.023 | [7] -0.046 | [8] -0.015 | [9] 0.036 | [10] -0.017

GYS1 (UniProt P13807)
inactive: [1] -0.255 | [2] -0.286 | [3] 0.1 | [4] 0.035 | [5] 0.107 | [6] 0.057 | [7] 0.077 | [8] 0.193 | [9] 0.176 | [10] -0.047

GALK1 isoform 2 (UniProt P51570)
inactive: [1] 0.117 | [2] -0.096 | [3] -0.035 | [4] -0.011 | [5] -0.049 | [6] -0.032 | [7] -0.014 | [8] 0.055 | [9] 0.007 | [10] -0.006

GOLGB1 isoform 2 (UniProt Q14789)
inactive: [1] -0.056 | [2] -0.121 | [3] 0.124 | [4] 0.029 | [5] 0.048 | [6] 0 | [7] 0.02 | [8] -0.001 | [9] -0.04 | [10] 0.003

HIST2H2BF isoform 2 (UniProt Q5QNW6)
inactive: [1] -0.084 | [2] 0.074 | [3] 0.144 | [4] 0.093 | [5] -0.044 | [6] 0.313 | [7] 0.325 | [8] 0.039 | [9] 0.015 | [10] 0.05

GALNT11 (UniProt Q8NCW6)
inactive: [1] -0.025 | [2] -0.024 | [3] 0 | [4] 0.028 | [5] 0.033 | [6] -0.187 | [7] -0.047 | [8] 0.01 | [9] -0.064 | [10] -0.055

GCDH (UniProt Q92947)
inactive: [1] 0.035 | [2] 0.07 | [3] 0 | [4] 0.004 | [5] -0.054 | [6] -0.012 | [7] 0.045 | [8] 0.009 | [9] -0.047 | [10] 0.008

GEMIN6 (UniProt Q8WXD5)
inactive: [1] 0.063 | [2] 0.002 | [3] -0.028 | [4] 0.072 | [5] 0.013 | [6] -0.061 | [7] 0.069 | [8] -0.028 | [9] -0.04 | [10] -0.112

FCHO1 (UniProt O14526)
inactive: [1] -0.064 | [2] -0.162 | [3] -0.049 | [4] 0.007 | [5] 0.043 | [6] -0.042 | [7] 0.248 | [8] 0.054 | [9] 0.101 | [10] 0.046

HADHA (UniProt P40939)
UniProt P40939, sequence (P40939 whole entry, looked up): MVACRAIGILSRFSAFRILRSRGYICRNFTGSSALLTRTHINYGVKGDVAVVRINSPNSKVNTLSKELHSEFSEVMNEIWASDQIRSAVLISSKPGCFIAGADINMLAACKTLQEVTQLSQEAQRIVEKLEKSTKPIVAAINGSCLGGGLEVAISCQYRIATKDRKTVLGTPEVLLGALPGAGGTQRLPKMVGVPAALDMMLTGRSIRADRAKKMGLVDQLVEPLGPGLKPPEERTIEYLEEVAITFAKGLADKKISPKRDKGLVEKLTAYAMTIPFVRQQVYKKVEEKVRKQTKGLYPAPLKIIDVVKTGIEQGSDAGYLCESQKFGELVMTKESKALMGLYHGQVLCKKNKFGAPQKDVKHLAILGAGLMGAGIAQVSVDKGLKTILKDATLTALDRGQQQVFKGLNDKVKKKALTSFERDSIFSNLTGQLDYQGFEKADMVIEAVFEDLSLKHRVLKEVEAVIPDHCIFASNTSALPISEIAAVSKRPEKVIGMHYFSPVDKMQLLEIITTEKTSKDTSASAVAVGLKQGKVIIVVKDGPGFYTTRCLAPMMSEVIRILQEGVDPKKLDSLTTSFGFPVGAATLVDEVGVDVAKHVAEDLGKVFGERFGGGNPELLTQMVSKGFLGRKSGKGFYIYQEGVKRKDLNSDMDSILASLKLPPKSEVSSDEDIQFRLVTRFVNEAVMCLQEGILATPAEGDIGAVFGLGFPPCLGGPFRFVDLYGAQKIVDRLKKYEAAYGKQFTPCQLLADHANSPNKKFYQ
active: [8] 0.595
inactive: [1] -0.102 | [2] 0.032 | [3] -0.238 | [4] 0.05 | [5] 0.044 | [6] -0.19 | [7] 0.177 | [9] -0.024 | [10] -0.191

HSD17B12 (UniProt Q53GQ0)
UniProt Q53GQ0, sequence (Q53GQ0 whole entry, looked up): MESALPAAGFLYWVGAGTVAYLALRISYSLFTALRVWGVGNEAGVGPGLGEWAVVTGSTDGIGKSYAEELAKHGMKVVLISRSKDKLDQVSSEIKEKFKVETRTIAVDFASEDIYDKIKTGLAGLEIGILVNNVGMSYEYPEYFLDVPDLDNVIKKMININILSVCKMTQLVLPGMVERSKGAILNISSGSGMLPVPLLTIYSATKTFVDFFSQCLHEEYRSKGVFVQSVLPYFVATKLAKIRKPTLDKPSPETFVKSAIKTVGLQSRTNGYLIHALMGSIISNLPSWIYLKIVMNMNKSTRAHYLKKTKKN
inactive: [1] -0.037 | [2] 0.151 | [3] -0.082 | [4] -0.007 | [5] 0.005 | [6] -0.024 | [7] -0.043 | [8] 0.038 | [9] 0.027 | [10] 0.013

FECH isoform 2 (UniProt P22830)
inactive: [1] -0.035 | [2] 0.008 | [3] -0.016 | [4] -0.12 | [5] 0.245 | [6] 0.102 | [7] 0.043 | [8] 0.538 | [9] -0.033 | [10] -0.116

GCC2 (UniProt Q8IWJ2)
inactive: [1] -0.051 | [2] -0.077 | [3] 0.117 | [4] 0.053 | [5] 0.061 | [6] 0.026 | [7] 0.175 | [8] 0.031 | [9] 0.136 | [10] -0.049
